Where “and” joins values, the source holds several entries; their conditions need not be identical. Identical values can stand only once. Out of some 5,500 compounds screened, about 2,000 (36%) were called active. Roughly 18% stayed inconclusive and do not appear here. Cut-off read from the data, not from the text of the source: active = normalized growth mostly below about 0.91 (no sharp cut-off); inconclusive = no clear call, values can overlap the other calls; inactive = mostly above about 0.92. The list shows a part of the results.
Assay: chemical genetic growth profiling, strain panel (AID 1159580);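 note: tested at 20 µM; growth read once vehicle control cultures reached saturation at 30 °C; 1 = growth at the plate median or of vehicle wells; lower values mean less growth of the strain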
Details: S. cerevisiae deletion strains, growth OD

Measured: normalized growth

COc1ccccc1N1CCN(CCCNc2cc(=O)n(C)c(=O)n2C)CC1
inactive: locus YAL013W, strain DEP1, stronger effect = lower value 0.976 | locus YAL021C, strain ccr4, stronger effect = lower value 0.998 | locus YAL026C, strain drs2, stronger effect = lower value 1.02 | locus YAL030W, strain snc1, stronger effect = lower value 1.01 | locus YAL040C, strain CLN3, stronger effect = lower value 1 | locus YBL061C, strain skt5, stronger effect = lower value 1.01 | locus YBR009C, strain hhf1, stronger effect = lower value 1 | locus YBR021W, strain FUR4, stronger effect = lower value 1.05 | locus YBR023C, strain chs3, stronger effect = lower value 1.02 | locus YBR171W, strain sec66, stronger effect = lower value 1.02 | locus YBR229C, strain ROT2, stronger effect = lower value 0.952 | locus YBR231C, strain swc5, stronger effect = lower value 1.01 | locus YBR279W, strain paf1, stronger effect = lower value 1.01 | locus YCL011C, strain gbp2, stronger effect = lower value 1.01 | locus YCL016C, strain dcc1, stronger effect = lower value 1.01 | locus YCL029C, strain bik1, stronger effect = lower value 0.984 | locus YCL061C, strain MRC1 (second series), stronger effect = lower value 1 | locus YCL061C, strain MRC1, stronger effect = lower value 1.02 | locus YCL069W, strain vba3, stronger effect = lower value 1.02 | locus YCR088W, strain abp1, stronger effect = lower value 1.01 | locus YDL005C, strain med2, stronger effect = lower value 1.02 | locus YDL035C, strain GPR1, stronger effect = lower value 0.986 | locus YDL040C, strain nat1, stronger effect = lower value 0.994 | locus YDL074C, strain BRE1, stronger effect = lower value 0.961 | locus YDL101C, strain DUN1, stronger effect = lower value 0.959 | locus YDL134C, strain PPH21, stronger effect = lower value 0.984 | locus YDL185W, strain tfp1, stronger effect = lower value 0.961 | locus YDL192W, strain arf1, stronger effect = lower value 0.99 | locus YDR001C, strain nth1, stronger effect = lower value 1.01 | locus YDR069C, strain doa4, stronger effect = lower value 1.01 | locus YDR101C, strain arx1, stronger effect = lower value 0.994 | locus YDR137W, strain rgp1, stronger effect = lower value 1.03 | locus YDR150W, strain NUM1, stronger effect = lower value 0.968 and 1.01 | locus YDR159W, strain sac3, stronger effect = lower value 1 | locus YDR162C, strain NBP2, stronger effect = lower value 0.962 | locus YDR195W, strain ref2 1.01 | locus YDR297W, strain sur2, stronger effect = lower value 1.01 | locus YDR318W, strain mcm21, stronger effect = lower value 1.01 | locus YDR334W, strain swr1, stronger effect = lower value 1.02 | locus YDR335W, strain msn5, stronger effect = lower value 1.02 | locus YDR363W, strain ESC2, stronger effect = lower value 1 | locus YDR388W, stronger effect = lower value 0.998 | locus YDR392W, strain spt3, stronger effect = lower value 0.944 | locus YDR502C, strain sam2, stronger effect = lower value 1 | locus YEL003W, strain gim4, stronger effect = lower value 1.01 | locus YEL037C, strain rad23, stronger effect = lower value 1.01 | locus YEL061C, strain CIN8 (second series), stronger effect = lower value 1.01 | locus YEL061C, strain CIN8, stronger effect = lower value 0.986 | locus YER002W, strain NOP16, stronger effect = lower value 0.991 | locus YER015W, strain faa2, stronger effect = lower value 1.02 | locus YER016W, strain bim1, stronger effect = lower value 1.02 | locus YER110C, stronger effect = lower value 0.994 | locus YER111C, strain swi4, stronger effect = lower value 1 | locus YER155C, strain BEM2 (second series), stronger effect = lower value 1.02 | locus YER155C, strain BEM2, stronger effect = lower value 0.993 | locus YER167W, strain BCK2, stronger effect = lower value 0.98 | locus YFR010W, strain ubp6, stronger effect = lower value 1.02 | locus YGL078C, strain dbp3, stronger effect = lower value 0.99 | locus YGL086W, strain mad1, stronger effect = lower value 1.01 | locus YGL167C, strain pmr1, stronger effect = lower value 1.01 | locus YGL173C, strain kem1, stronger effect = lower value 1.01 | locus YGL227W, strain vid30, stronger effect = lower value 1.01 | locus YGL240W, strain doc1, stronger effect = lower value 0.996 | locus YGL248W, strain PDE1, stronger effect = lower value 0.974 | locus YGL253W, strain hxk2, stronger effect = lower value 1.01 | locus YGR078C, strain PAC10, stronger effect = lower value 0.981 and 0.985 | locus YGR135W, strain pre9, stronger effect = lower value 0.985 | locus YGR229C, strain SMI1, stronger effect = lower value 1.01 | locus YGR252W, strain gcn5, stronger effect = lower value 1.05 | locus YHR013C, strain ard1, stronger effect = lower value 1.01 | locus YHR027C, strain rpn1, stronger effect = lower value 1.01 | locus YHR030C, strain SLT2, stronger effect = lower value 0.983 | locus YHR079C, strain IRE1 (second series), stronger effect = lower value 1 | locus YHR094C, strain hxt1, stronger effect = lower value 0.992 | locus YHR129C, strain ARP1, stronger effect = lower value 0.988 | locus YHR142W, strain chs7, stronger effect = lower value 1.01 | locus YHR200W, strain rpn10, stronger effect = lower value 0.994 | locus YIL066C, strain RNR3, stronger effect = lower value 0.985 | locus YIL073C, strain SPO22, stronger effect = lower value 0.998 | locus YIL125W, strain kgd1, stronger effect = lower value 0.997 | locus YIR030C, strain dcg1, stronger effect = lower value 0.983 | locus YJL092W, strain hpr5, stronger effect = lower value 1.01 | locus YJL095W, strain BCK1 (second series), stronger effect = lower value 1.01 | locus YJL095W, strain BCK1, stronger effect = lower value 1 | locus YJL115W, strain asf1, stronger effect = lower value 1.03 | locus YJL129C, strain trk1, stronger effect = lower value 1.05 | locus YJL134W, strain LCB3, stronger effect = lower value 0.98 | locus YJL154C, strain vps35, stronger effect = lower value 1.02 | locus YJL164C, strain tpk1, stronger effect = lower value 1.01 | locus YJL166W, strain qcr8, stronger effect = lower value 1.01 | locus YJL168C, strain set2, stronger effect = lower value 0.998 | locus YJL187C, strain SWE1 (second series), stronger effect = lower value 0.978 | locus YJL187C, strain SWE1, stronger effect = lower value 1.01

Source: PubChem BioAssay AID1159580 (chemical genetic matrix, 2015)
